In PubChem BioAssay (Tox21):
Inconclusive results are not listed. The source made the active and inactive calls. Unless noted, calls come from the whole dose curve; as a rule, active = well fitted curve in the direction sought with a large enough effect in the repeat runs; inconclusive = weak or mixed curves; inactive = no such curve, though single readings can be large; an effect the other way counts as inactive or inconclusive.

Columns and labels:
[1] = qHTS assay to identify aromatase inhibitors - cell viability counter screen (AID 743084);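 note: cells stimulated with testosterone during compound exposure; nearly all actives have a fitted effect of over 55% in size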
[2] = qHTS assay to identify small molecule that activate the aryl hydrocarbon receptor (AhR) signaling pathway - cell viability counter screen (AID 743086);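 note: HepG2 liver cells carrying the AhR DRE luciferase reporter; series mostly up to about 70 µM; nearly all actives have a fitted effect of over 45% in size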
Method in brief: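 HepG2-AhR-luc (HG2L7.5c1) cells, 4000/well, were preincubated 5 h at 37C, exposed to compound in qHTS format for 24 hr at 37C, then given CellTiter-Fluor for 30 min; viability was read as fluorescence in the reporter wells.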

[3] = target: Peroxisome proliferator-activated receptor gamma (Homo sapiens) (UniProt P37231); test: qHTS assay to identify small molecule agonists of the peroxisome proliferator-activated receptor gamma (PPARg) signaling pathway (AID 743094; active = well fitted activation curve with a large enough effect in the signal ratio in the repeat runs, not every such curve was filed as active; the % refers to the signal ratio)
Method in brief: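 Reporter activation was scored by fluorescence of cleaved LiveBLAzer B/G substrate (1 h, room temperature) in PPARg-bla HEK293H cells previously treated 17 h at 37C with DMSO-dissolved compounds.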

[4] = qHTS assay to identify small molecule antagonists of the peroxisome proliferator-activated receptor gamma (PPARg) signaling pathway - cell viability counter screen (AID 743194); note: nearly all actives have a fitted effect of over 55% in size
Method in brief: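 PPARg-UAS-bla HEK293H cells were plated, rested 5 h at 37 C, then treated with compounds plus rosiglitazone (50 nM final) for 17 h at 37 C; viability was then read by CellTiter-Glo luminescence after 30 min at room temperature.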

[5] = qHTS assay for small molecule agonists of the antioxidant response element (ARE) signaling pathway - cell viability counter screen (AID 743203; calls by dose curve; note: nearly all actives have a fitted effect of over 55% in size)
Method in brief: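 Viability counter screen: stably transfected ARE-bla HepG2 line, 16 hrs compound exposure at 37C/5% CO2, ATP-based CellTiter-Glo luminescence measured in the reporter wells.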

[6] = qHTS assay for small molecule activators of the heat shock response signaling pathway - cell viability counter screen (AID 743209); note: nearly all actives have a fitted effect of over 50% in size
Method in brief: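 Viability of HSE-bla HeLa cells is measured with CellTiter-Glo in the wells already used for the reporter read. Compound exposure lasts 5 h at 37 C, and luminescence is read after 30 min at room temperature.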

[7] = qHTS assay for small molecule agonists of the antioxidant response element (ARE) signaling pathway (AID 743202; active = well fitted activation curve with a large enough effect in the signal ratio in the repeat runs, not every such curve was filed as active; the % refers to the signal ratio)
Method in brief: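 Steps: seed ARE-bla HepG2 cells (2,000/well); incubate 5 h at 37 C; add compounds by pin tool; incubate 16 h at 37 C; add FRET substrate; read fluorescence after 2 h at RT.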

[8] = qHTS assay for small molecule activators of the heat shock response signaling pathway (AID 743210; active = well fitted activation curve with a large enough effect in the signal ratio in the repeat runs, with a control signal flat, not every such curve was filed as active; the % refers to the signal ratio;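 note: HeLa cells with beta-lactamase reporter driven by heat shock elements; series mostly up to about 63 µM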)
Method in brief: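 Activation of heat shock element-controlled beta-lactamase expression is measured in HeLa cells by LiveBLAzer FRET fluorescence, with compound exposure lasting 5 h at 37 C and substrate loading 2.5 h at room temperature.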

[9] = qHTS assay to identify small molecule agonists of the peroxisome proliferator-activated receptor delta (PPARd) signaling pathway - cell viability counter screen (AID 743211); note: nearly all actives have a fitted effect of over 55% in size
Method in brief: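 qHTS cell viability: PPARd-bla HEK293H; 17 h cpd, 37C; CellTiter-Glo, luminescence at 30 min RT.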

[10] = qHTS assay to identify small molecule antagonists of the peroxisome proliferator-activated receptor delta (PPARd) signaling pathway - cell viability counter screen (AID 743213); note: nearly all actives have a fitted effect of over 50% in size
Method in brief: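 HEK293H cells with the PPARd UAS-bla reporter, co-treated 17 h at 37 C with compounds and L165041 (300 nM final), were lysed with CellTiter-Glo. Luminescence indicated viable cell content.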

[11] = qHTS assay to identify small molecule agonists of the farnesoid-X-receptor (FXR) signaling pathway - cell viability counter screen (AID 743218); note: nearly all actives have a fitted effect of over 45% in size
Method in brief: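 Viability of FXR-bla HEK 293T cells is measured by ATP-based CellTiter-Glo luminescence following 16 h compound treatment at 37 C and a prior 2 h room-temperature beta-lactamase substrate step.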

[12] = qHTS assay to identify small molecule antagonists of the farnesoid-X-receptor (FXR) signaling pathway - cell viability counter screen (AID 743221; active = well fitted cell-killing curve with a large enough effect in the repeat runs, not every such curve was filed as active; note: nearly all actives have a fitted effect of over 50% in size)
Method in brief: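 After a 5 h settling period, FXR-bla HEK 293T cells receive compound and chenodeoxycholic acid (50 uM final) and incubate 16 h at 37 C; CellTiter-Glo luminescence, read after 30 min at room temperature, reports cell viability.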

[13] = target: Vitamin D3 receptor (Homo sapiens) (UniProt P11473); test: qHTS assay to identify small molecule agonists of the vitamin D receptor (VDR) signaling pathway (AID 743222; calls by dose curve)
Method in brief: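 Fluorescence from cleaved LiveBLAzer B/G FRET substrate served as readout. VDR-bla cells had been treated 16 h at 37C with test compounds in DMSO, following a 4 h settling period, and substrate was loaded for 2 h at RT.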

[14] = target: Peroxisome proliferator-activated receptor delta (Homo sapiens) (UniProt Q03181); test: qHTS assay to identify small molecule agonists of the peroxisome proliferator-activated receptor delta (PPARd) signaling pathway (AID 743212; calls by dose curve)
Method in brief: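 Cells expressing a UAS-driven beta-lactamase reporter (PPARd-bla HEK293H) were given test compounds after a 5 h settle and kept at 37 C. Reporter activity was then measured as FRET fluorescence using LiveBLAzer B/G substrate.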

[15] = target: Peroxisome proliferator-activated receptor delta (Homo sapiens) (UniProt Q03181); test: qHTS assay to identify small molecule antagonists of the peroxisome proliferator-activated receptor delta (PPARd) signaling pathway (AID 743215; active = well fitted inhibition curve with a large enough effect in the signal ratio in the repeat runs, not every such curve was filed as active; the % refers to the signal ratio;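 note: cells stimulated with agonist L165041 at 300 nM final during compound exposure; series mostly up to about 62 µM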)
Method in brief: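 Plated HEK293H PPARd-bla cells rested 5 h at 37 C and 5% CO2. Compound, then agonist L165041 at 300 nM final, was added; 17 h at 37 C followed. Substrate loading, 2 h room temperature, fluorescence measured.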

[16] = target: Peroxisome proliferator-activated receptor gamma (Homo sapiens) (UniProt P37231); test: qHTS assay to identify small molecule antagonists of the peroxisome proliferator-activated receptor gamma (PPARg) signaling pathway (AID 743191; calls by dose curve; note: series mostly up to about 63 µM; nearly all actives have a fitted effect of over 30% in size)
Method in brief: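 GeneBLAzer PPARg UAS-bla HEK293H cells carrying a UAS-driven beta-lactamase reporter were plated at 3000 cells/well, preincubated 5 h at 37C, then given compound for 17 h at 37C; LiveBLAzer B/G FRET substrate was read after 1 h at room temperature.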

[17] = target: Bile acid receptor (Homo sapiens) (UniProt Q96RI1); test: qHTS assay to identify small molecule antagonists of the farnesoid-X-receptor (FXR) signaling pathway (AID 743217; active = well fitted inhibition curve with a large enough effect in the signal ratio in the repeat runs, not every such curve was filed as active; the % refers to the signal ratio)
Method in brief: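 Screen of the Tox21 10K library in quantitative HTS format using FXR-UAS-bla HEK 293T reporter cells. Agonist chenodeoxycholic acid, 50 uM final, added with compounds; 16 h incubation at 37 °C; beta-lactamase FRET fluorescence measured.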

[18] = target: Bile acid receptor (Homo sapiens) (UniProt Q96RI1); test: qHTS assay to identify small molecule agonists of the farnesoid-X-receptor (FXR) signaling pathway (AID 743220; active = well fitted activation curve with a large enough effect in the signal ratio in the repeat runs, not every such curve was filed as active; the % refers to the signal ratio)
Method in brief: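 FXR-UAS-bla HEK 293T cells carrying a UAS-driven beta-lactamase reporter were plated for 5 h at 37C/5% CO2, then exposed to DMSO-dissolved Tox21 10K compounds for 16 h at 37C. A LiveBLAzer B/G FRET substrate was loaded for 2 h at room temperature before fluorescence reading.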

[19] = target: Vitamin D3 receptor (Homo sapiens) (UniProt P11473); test: qHTS assay to identify small molecule antagonists of the vitamin D receptor (VDR) signaling pathway (AID 743223; active = well fitted inhibition curve with a large enough effect in the signal ratio in the repeat runs, not every such curve was filed as active; the % refers to the signal ratio)
Method in brief: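 Reporter line VDR-bla; stimulus 1alpha,25-(OH)2 vitamin D3, 3 nM final; compound co-addition, 16 h 37C/5% CO2; LiveBLAzer B/G substrate 2 h RT; fluorescence intensity.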
% is set by controls: 0 for no effect and ±100 for the full control effect.

Chain of Peroxisome proliferator-activated receptor gamma (Homo sapiens) (P37231 whole entry, looked up): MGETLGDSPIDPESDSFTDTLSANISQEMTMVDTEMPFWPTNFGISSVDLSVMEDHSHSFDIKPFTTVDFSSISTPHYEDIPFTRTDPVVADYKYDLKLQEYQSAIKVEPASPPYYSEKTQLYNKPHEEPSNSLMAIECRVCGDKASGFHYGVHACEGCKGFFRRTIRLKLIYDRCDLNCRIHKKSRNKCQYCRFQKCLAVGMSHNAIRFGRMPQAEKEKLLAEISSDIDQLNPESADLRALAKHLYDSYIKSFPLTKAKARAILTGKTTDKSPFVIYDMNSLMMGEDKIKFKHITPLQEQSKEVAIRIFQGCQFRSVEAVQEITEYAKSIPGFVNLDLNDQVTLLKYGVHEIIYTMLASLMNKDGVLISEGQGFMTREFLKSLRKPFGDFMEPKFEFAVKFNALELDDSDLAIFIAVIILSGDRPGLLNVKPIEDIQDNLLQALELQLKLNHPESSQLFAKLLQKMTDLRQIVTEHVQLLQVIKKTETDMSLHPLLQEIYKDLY
Chain of Vitamin D3 receptor (Homo sapiens) (P11473 whole entry, looked up): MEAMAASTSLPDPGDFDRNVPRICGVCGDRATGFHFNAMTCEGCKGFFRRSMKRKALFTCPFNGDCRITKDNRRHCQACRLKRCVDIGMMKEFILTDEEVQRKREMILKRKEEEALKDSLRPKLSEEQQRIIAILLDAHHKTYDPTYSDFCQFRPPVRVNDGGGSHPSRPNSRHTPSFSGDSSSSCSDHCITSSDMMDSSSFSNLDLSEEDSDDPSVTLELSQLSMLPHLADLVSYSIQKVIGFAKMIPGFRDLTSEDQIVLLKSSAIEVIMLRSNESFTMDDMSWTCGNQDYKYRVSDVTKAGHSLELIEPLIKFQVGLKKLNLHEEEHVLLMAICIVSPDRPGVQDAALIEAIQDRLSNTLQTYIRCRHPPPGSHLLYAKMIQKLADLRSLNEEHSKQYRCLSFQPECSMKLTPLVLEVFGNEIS
Chain of Peroxisome proliferator-activated receptor delta (Homo sapiens) (Q03181 whole entry, looked up): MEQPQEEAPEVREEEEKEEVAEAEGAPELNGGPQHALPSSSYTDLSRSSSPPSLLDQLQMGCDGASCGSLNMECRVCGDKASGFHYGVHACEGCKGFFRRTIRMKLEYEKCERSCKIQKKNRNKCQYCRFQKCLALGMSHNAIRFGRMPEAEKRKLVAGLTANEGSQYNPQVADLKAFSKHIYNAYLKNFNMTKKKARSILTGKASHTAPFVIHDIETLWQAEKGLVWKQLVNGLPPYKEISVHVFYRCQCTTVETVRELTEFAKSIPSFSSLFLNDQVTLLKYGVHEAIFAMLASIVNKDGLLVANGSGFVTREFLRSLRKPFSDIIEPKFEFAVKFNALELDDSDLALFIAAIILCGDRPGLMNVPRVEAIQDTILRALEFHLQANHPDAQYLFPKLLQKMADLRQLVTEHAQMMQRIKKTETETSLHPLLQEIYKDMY
Chain of Bile acid receptor (Homo sapiens) (Q96RI1 whole entry, looked up): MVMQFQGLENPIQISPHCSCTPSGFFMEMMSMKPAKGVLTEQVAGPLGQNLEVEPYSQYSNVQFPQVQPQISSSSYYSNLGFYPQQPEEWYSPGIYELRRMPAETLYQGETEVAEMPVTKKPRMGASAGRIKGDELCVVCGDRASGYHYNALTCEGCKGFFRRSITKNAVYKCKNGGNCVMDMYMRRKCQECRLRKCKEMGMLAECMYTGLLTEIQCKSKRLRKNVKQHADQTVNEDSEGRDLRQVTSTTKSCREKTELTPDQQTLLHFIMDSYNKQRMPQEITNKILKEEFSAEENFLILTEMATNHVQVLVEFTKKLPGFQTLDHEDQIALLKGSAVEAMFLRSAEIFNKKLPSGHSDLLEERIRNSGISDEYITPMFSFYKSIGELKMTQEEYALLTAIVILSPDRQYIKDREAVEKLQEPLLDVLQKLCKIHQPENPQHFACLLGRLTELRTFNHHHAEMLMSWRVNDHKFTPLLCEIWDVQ

Clc1ccc(Cn2c(CN3CCCC3)nc3ccccc32)cc1
inactive: Potency [1] | Potency [2] | Potency [3] | Potency [4] | Potency [5] | Potency [6]

CCCCCC[C@@H](O)C/C=C\CCCCCCCC(=O)OC
inactive: Potency [1] | Potency [2] | Potency [3] | Potency [4] | Potency [7] | Potency [5] | Potency [6] | Potency [8] | Potency [9] | Potency [10] | Potency [11] | Potency [12] | Potency [13]

COC(C)(C)CCO
inactive: Potency [1] | Potency [2] | Potency [3] | Potency [4] | Potency [7] | Potency [5] | Potency [6] | Potency [8] | Potency [9] | Potency [14] | Potency [10] | Potency [15] | Potency [12] | Potency [13]

OC(CN1CCC(Cc2ccc(F)cc2)CC1)c1ccc(Cl)cc1 (stereo not given)
inactive: Potency [1] | Potency [2] | Potency [3] | Potency [16] | Potency [6] | Potency [9] | Potency [10] | Potency [17] | Potency [18] | Potency [12]

CCCCCCCC#N
inactive: Potency [1] | Potency [2] | Potency [3] | Potency [16] | Potency [4] | Potency [7] | Potency [5] | Potency [9] | Potency [14] | Potency [12] | outcome [19]

c1ccc(CNCCNCc2ccccc2)cc1
inactive: Potency [1] | Potency [2] | Potency [3] | Potency [4] | Potency [7] | Potency [5] | Potency [6] | Potency [8] | Potency [9] | Potency [14] | Potency [10] | Potency [15] | Potency [11] | Potency [12] | outcome [19]

C/C(=C(\CCOP(=O)(O)O)SC(=O)c1ccccc1)N(C=O)Cc1cnc(C)nc1N
inactive: Potency [1] | Potency [2] | Potency [3] | ratio activity, negative = inhibition [16] 3.86% [at 5.95 µM] | activity change, negative = cytotoxicity [4] 4.9% [at 5.95 µM] | activation [7] 14.1% [at 8.36 µM] | viability change, negative = cytotoxic [5] 8.52% [at 8.36 µM] | activation [8] 1.29% [at 5.95 µM] | activity change, negative = cytotoxicity [9] 2.72% [at 5.95 µM] | activation [14] -1.46% [at 5.95 µM] | viability change, negative = cytotoxic [10] 1.06% [at 6.26 µM] | ratio activity, negative = inhibition [15] 6.78% [at 6.26 µM] | activity change, negative = cytotoxicity [12] 0.132% [at 5.95 µM] | activation [13] -0.529% [at 6.01 µM]

C[Si](C)(CCCN)O[Si](C)(C)CCCN
inactive: Potency [1] | Potency [2] | Potency [3] | Potency [4] | Potency [5] | Potency [6] | Potency [8] | Potency [14] | Potency [10] | Potency [15] | Potency [12]

COc1ccc(C(=O)c2ccc(OC)cc2O)c(O)c1
inactive: Potency [1] | Potency [2] | Potency [3] | Potency [5] | Potency [6] | Potency [8] | Potency [14] | Potency [11] | Potency [12] | Potency [13] | outcome [19]
